Compound activity as filed in PubChem BioAssay.
SMN2 splice up – qHTS Assay for Enhancers of SMN2 Splice Variant Expression; HEK293 SMN2-luciferase splicing reporter, luminescence, 30-36 h; Potency, µM (titrated, usually from 46.1 µM), hits mostly activators; actives 2.8% (n = 210,000); note: nearly all actives have a fitted effect of over 55% in size
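qHTS luciferase splicing reporter: luminescence rises when SMN2 exon 7 is included in transfected HEK293 cells. Compound exposure lasted 30-36 h at 37C, with 4.5 mM final sodium butyrate as control, followed by a ONE-Glo read.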
NPC1 promoter act – qHTS Assay for NPC1 Promoter Activators. Huh7 NPC1 promoter luciferase reporter, 24 h. Potency, µM (titrated, usually from 9.22 µM), actives largely listed as activators. actives 2.4% (n = 320,000). AID 485313, 2010; note: nearly all actives have a fitted effect of over 60% in size
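Readout is luciferase luminescence, reflecting NPC1 promoter activation in stably transfected Huh7 cells after 24 h compound exposure at 37 °C in reduced-serum medium with 10% FBS.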
FLuc modulator – qHTS profiling assay for firefly luciferase inhibitor/activator using purifed enzyme and Km concentrations of substrates (counterscreen for miR-21 project). Luciferin 4-monooxygenase (Photinus pyralis), P08659. actives 6.9% (n = 360,000). Potency, µM (series often up to 57.5 µM), usual class: inhibitors. purified FLuc, Km substrates, luminescence inhibition; note: nearly all actives have a fitted effect of over 55% in size
Target sequence (P08659 whole entry, looked up): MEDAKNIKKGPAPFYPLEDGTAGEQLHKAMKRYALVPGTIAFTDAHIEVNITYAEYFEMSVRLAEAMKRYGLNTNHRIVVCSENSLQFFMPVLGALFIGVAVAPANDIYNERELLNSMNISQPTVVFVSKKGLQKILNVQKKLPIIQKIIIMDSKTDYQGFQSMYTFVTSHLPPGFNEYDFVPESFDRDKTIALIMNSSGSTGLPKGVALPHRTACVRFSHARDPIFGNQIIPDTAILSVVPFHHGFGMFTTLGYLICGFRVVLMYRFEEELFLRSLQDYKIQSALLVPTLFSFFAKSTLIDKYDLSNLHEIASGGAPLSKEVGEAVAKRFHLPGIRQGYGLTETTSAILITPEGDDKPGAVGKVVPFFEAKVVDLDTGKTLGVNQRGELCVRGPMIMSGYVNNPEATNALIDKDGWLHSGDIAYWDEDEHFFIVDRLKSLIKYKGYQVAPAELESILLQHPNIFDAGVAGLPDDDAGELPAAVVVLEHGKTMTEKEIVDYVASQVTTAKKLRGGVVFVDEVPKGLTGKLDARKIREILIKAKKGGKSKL
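Biochemical qHTS of compounds, final roughly 60 µM downward over six points, against 10 nM purified firefly luciferase using Km concentrations of substrates (10 uM D-luciferin, 10 uM ATP) in Tris acetate pH 7.5 buffer; luminescence output.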
Rab9 prom act – qHTS Assay for Rab9 Promoter Activators; actives 2.8% (n = 320,000); AID 485297, 2010; Potency, µM (top dose mostly 9.22 µM), usual class: activators; Huh7 Rab9 promoter-luciferase reporter, luminescence, 24 h; note: nearly all actives have a fitted effect of over 60% in size
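Huh7 reporter line, Rab9 promoter upstream of luciferase. Compound exposure 24 h at 37 °C in reduced-serum medium with 10% FBS. Read-out: luminescence.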
ELG1 genotoxic – qHTS screen for small molecules that induce genotoxicity in human embryonic kidney (HEK293T) cells expressing luciferase-tagged ELG1 | HEK293T ELG1-luciferase reporter, luminescence, 16 h | actives 1.3% (n = 330,000) | Potency, µM (titrated, usually from 46 µM), usual class: activators; note: nearly all actives have a fitted effect of over 60% in size
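Genotoxicity was scored as increased ELG1-luciferase reporter signal, measured by ONE-Glo luminescence (30 min, room temperature). Compound or vehicle exposure of the HEK293T reporter cells lasted 16 hr at 37°C.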
Numbers stand for hits; – = inactive; ? = inconclusive; · = no result given; [ ] = dose if it differs, or a comment. Hits are enriched below; roughly 7.4% of the tested compounds scored in any of these assays. Calls come from the whole dose curve; as a rule, active = well fitted curve in the direction sought with a large enough effect; inconclusive = small, poorly fitted or top-dose-only effect, or another doubt; inactive = no such curve, though single readings can be large; an effect the other way counts as inactive or inconclusive.

SMILES	SMN2 splice up	NPC1 promoter act	FLuc modulator	Rab9 prom act	ELG1 genotoxic
O=C(/C=C/c1ccc(O)cc1)c1ccc(O)cc1O	–	–	10.7µM	–	?
COCCn1c(C)cc(C(=O)CSc2nncn2-c2ccccc2)c1C	–	–	19µM	–	–
CCC(=O)N1CCN(c2ccc(NC(=O)c3ccc(Br)o3)cc2)CC1	–	–	–	–	–
C=CCc1c(C)nc2c(OC)cccc2c1Cl	·	–	13µM	–	–
CC(=O)c1c(C)[nH]c(C(=O)Nc2ccc(C)cc2Br)c1C	·	3.5µM	?	0.89µM	?
COc1ccc(-c2cc(C(=O)N3CCCC3)c3ccccc3n2)cc1OC	·	–	?	–	–
CCCN1CCC(=O)N(CCSc2ccccc2)CC1	·	2.8µM	?	3.5µM	?
O=C(CCn1c(=S)oc2ccccc21)NC1CCCCCCC1	·	–	–	–	–
COc1ccc2c(c1)sc1ncc(C(=O)NCc3ccc(OC(C)C)cc3)c(=O)n12	–	·	–	·	·
O=C(COc1ccccc1Cl)Nc1nc(-c2ccc(F)cc2)ns1	–	·	?	·	·
CCOc1cccc(C(=O)NC(=S)Nc2ccc3c(c2)OCCO3)c1	–	–	8.5µM	?	?
CC(=O)c1c(C)[nH]c(C(=O)NNC(=O)c2ccc(Br)cc2)c1C	·	·	·	·	–
Cc1nc(Nc2ccc(Cl)c(Cl)c2)sc1C(=O)Nc1ccccc1	–	–	?	–	–
CC(C(=O)N1CCCCC1)N(C)CC(=O)Nc1cccc(F)c1 (configuration not stated)	·	–	–	–	–
CCOc1ccc(C(=S)NC2CCCCC2)cc1	–	3.2µM	12µM	?	–
O=C(Cn1ncc2c3ccccc3n(Cc3cccc(Cl)c3)c2c1=O)NCc1ccccn1	·	–	–	–	–
CNC(=O)C(C)Sc1ccc(S(=O)(=O)N2CCOCC2)cn1 (configuration not stated)	·	–	–	–	–
Cc1c(Cl)cccc1NC(=O)c1cc(C2CC2)on1	–	?	19µM	3.55µM	?
CCN(C(=O)/C=C/c1ccc2c(c1)OCO2)c1ccccc1	–	–	?	–	–
Cc1cc(-c2ccc(F)cc2)nc2cc(C(N)=O)nn12	–	–	–	–	–
O=C1c2ccccc2NC(c2ccccc2)N1/N=C/c1ccccc1 (configuration not stated)	25.1µM	2.51µM	?	2.51µM	–
CC(C)CCNC(=O)c1ccc(NC(=O)C2=CSCCO2)cc1	·	–	?	?	?
CCC(C)c1ccc(NC(=O)CSc2nncn2N)cc1 (configuration not stated)	–	–	?	–	?
COc1ccc(CNC(=O)c2ccc(-c3ccccc3)cc2)cc1	–	?	?	?	?
O=C(Nc1nc(-c2ccccc2)cs1)c1ccc(Br)o1	–	–	24µM	–	–
SMILES	SMN2 splice up	NPC1 promoter act	FLuc modulator	Rab9 prom act	ELG1 genotoxic
O=C(O)c1cc(-c2ccc3cc4c(cc3c2)OCO4)nc2ccccc12	3.5µM	·	·	·	·
Cc1ccc(C(=O)Nc2ccc(N3CCN(C)CC3)cc2)cc1	·	2.24µM	19µM	2.51µM	?
C=CCn1c(=O)/c(=C/c2ccc(F)cc2)s/c1=C(\C#N)c1nnc2n1CCCCC2	·	–	–	–	–
Cc1ccc(SCn2nnc3ccccc3c2=O)c(C)c1	15.8µM	?	19µM	2.51µM	?
CC(C)COc1ccc(C(=O)N2C(=O)c3ccc(N)cc3C2=O)cc1	·	–	–	–	–
O=C1N=c2ccccc2=C1c1sc(Nc2cccc(O)c2)nc1O	·	–	19µM	–	–
Cc1cc(C(=O)OC(C)C(=O)Nc2nc(-c3ccccc3)cs2)c(C)o1 (configuration not stated)	–	–	–	–	–
CCN(CC)S(=O)(=O)c1ccc(C(=O)Nc2cc(C)cc(C)c2)cc1	–	–	–	–	–
Cc1nn(CC(=O)Nc2ccccc2F)c(=O)c2c(C)n(-c3ccc(Cl)cc3)nc12	·	·	–	·	·
O=c1c2c(nc3cc(-c4ccc(F)cc4)[nH]n13)CCC2	7.1µM	2.5µM	8.5µM	3.2µM	18µM
COC(=O)/C=C1\S/C(=N/N=C/c2ccccc2)NC1=O	–	–	6.01µM	–	–
